Results on 15 molecules are retold here after the supplement of paper PMC6522484.

± gives the standard deviation of the averaged measurements.

The test system of assay [1] is DLD1. Briefly: cell viability (CellTiter-Glo) relative to plate median (fraction of plate median); higher = more viable cells. The settings on record: 5 µM; treatment time 24 h; reporter: 7TFP. The procedure, abridged:
(§1)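 Library compounds were added at a final concentration of 5 µM for 24 h to colorectal cancer cells stably transduced with a lentiviral TCF/Wnt firefly luciferase reporter. Reported values are firefly luciferase or CellTiterGlo luminescence, normalised per well to the plate median. Each value averages two independent replicates.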
In general terms: In ATP-based viability assays light output follows the ATP content of the culture.

The test system of a further assay is HCT116. The assay is described as above. The settings on record: 5 µM; treatment time 24 h; reporter: TCF4/Wnt. The procedure, abridged: as §1
Assay [2] concerns SW480. Described as above. The settings on record: 5 µM; treatment time 24 h; reporter: 7TFP. The method in brief: as §1
Assay [3] has as its system DLD1. The assay is described as follows: TCF/Wnt firefly luciferase reporter signal relative to plate median (fraction of plate median); higher = higher Wnt reporter signal. The settings on record: 5 µM; treatment time 24 h; reporter: 7TFP. The procedure, abridged:
as §1

In assay [4] the test system is SW480. The description is as above. The settings on record: 5 µM; treatment time 24 h; reporter: 7TFP. The method in brief: as §1

As to `N[C@@H](C(=O)O)[C@@H](O)[C@H](O)[C@H](O)CO`, the values for the cell viability in the assay on DLD1 [1], in the assay on HCT116 and in the assay on SW480 [2] were 0.989 ± 0.073, 0.95 ± 0.021 and 1.01 ± 0.02, respectively. Moreover, the “TCF/Wnt firefly luciferase reporter signal” value with DLD1 [3] came out at 1 ± 0.14; in the assay with SW480 [4] it was 0.996 ± 0.034.
As to `CCCCCCc1ccc(O)cc1O`, the values for the cell viability in the assay with DLD1 [1], in the assay on HCT116 and in the assay on SW480 [2] were 1.04 ± 0.061, 1.14 ± 0.021 and 1.07, respectively. The results for the “TCF/Wnt firefly luciferase reporter signal” value in the assay with DLD1 [3] and in the assay on SW480 [4] were 1.09 ± 0.014 and 1 ± 0.11, respectively.
For `COC(=O)c1c(C)cc(OC(=O)c2c(C)cc(O)c(C=O)c2O)c(C)c1O`, in that order: 1.06 ± 0.021, 1.07 ± 0.092, 1.06 ± 0.064, 1 ± 0.14 and 1.04 ± 0.028.
Consider `O=c1cc(-c2ccccc2O)oc2cc(O)ccc12`, for which the results for the cell viability with DLD1 [1], with HCT116 and with SW480 [2] were 1.01 ± 0.069, 1.02 ± 0.094 and 0.976 ± 0.025, respectively. Further, the “TCF/Wnt firefly luciferase reporter signal” value was 1.17 ± 0.042 with DLD1 [3] and 1.23 ± 0.085 in the assay with SW480 [4].
For `CC1=CC(=O)C(C(C)C)=CC1=O`, the cell viability turned out to be 1.04 ± 0.057 with DLD1 [1], 1.03 ± 0.054 in the assay with HCT116 and 1.05 ± 0.014 in the assay on SW480 [2]. Further, the “TCF/Wnt firefly luciferase reporter signal” value in the assay with DLD1 [3] worked out at 1.09 ± 0.11; with SW480 [4], 1.1 ± 0.064.
With `C=CC(C1=CC(=O)C(OC)=CC1=O)c1ccccc1` (stereo not given), the cell viability in the assay on DLD1 [1] was 0.983 ± 0.0014; in the assay on HCT116, 1.05 ± 0.042; in the assay with SW480 [2], 1.03 ± 0.021. The “TCF/Wnt firefly luciferase reporter signal” value was determined as 0.985 ± 0.079 in the assay with DLD1 [3] and 1.01 ± 0.054 in the assay with SW480 [4].
Consider `CC(=O)OCC(=O)[C@@]1(O)CC[C@H]2[C@@H]3CCC4=CC(=O)CC[C@]4(C)[C@H]3C(=O)C[C@@]21C`, for which the values for the cell viability with DLD1 [1], in the assay on HCT116 and in the assay with SW480 [2] were 1.04 ± 0.021, 1 ± 0.079 and 1.12 ± 0.12, respectively. Besides, the results for the “TCF/Wnt firefly luciferase reporter signal” value in the assay on DLD1 [3] and in the assay with SW480 [4] were 1.05 ± 0.021 and 1.04 ± 0.13, respectively.
`CCC(=O)OCC(=O)[C@@]1(OC(=O)CC)[C@@H](C)C[C@H]2[C@@H]3CCC4=CC(=O)C=C[C@]4(C)[C@@]3(F)[C@@H](O)C[C@@]21C`: the values for the cell viability in the assay with DLD1 [1], with HCT116 and in the assay on SW480 [2] were 1.015 ± 0.0071, 1.03 ± 0.073 and 0.963 ± 0.018, respectively. The “TCF/Wnt firefly luciferase reporter signal” value in the assay on DLD1 [3] is 0.876 ± 0.12; in the assay on SW480 [4], 0.941 ± 0.014.
For `COC(=O)c1c(C)cc(O)cc1O`, the cell viability in the assay with DLD1 [1] was determined as 0.999 ± 0.03; in the assay on HCT116, 0.837 ± 0.23; with SW480 [2], 1 ± 0.037. Also, the results for the “TCF/Wnt firefly luciferase reporter signal” value in the assay with DLD1 [3] and in the assay with SW480 [4] were 1.15 ± 0.014 and 0.984 ± 0.11, respectively.
With `COc1cc(/C=C/C(=O)O)ccc1O` [Ferulic acid (Biofocus)], the cell viability in the assay with DLD1 [1] worked out at 0.923 ± 0.17; in the assay on HCT116 it was 1.05 ± 0.028; in the assay with SW480 [2] it was 1.02 ± 0.014. Besides, the results for the “TCF/Wnt firefly luciferase reporter signal” value with DLD1 [3] and in the assay with SW480 [4] were 0.962 ± 0.012 and 1.04 ± 0.069, respectively.
As to `COc1ccc2c(c1)[C@@]1(C)CCC(=O)C[C@H]1CC2` [5beta-12-METHOXY-4,4-BISNOR-8,11,13-PODOCARPATRIEN-3-ONE], the cell viability with DLD1 [1] is 0.9975 ± 0.0035; in the assay on HCT116, 1.07 ± 0.071; in the assay on SW480 [2], 1.01 ± 0.037. Moreover, the “TCF/Wnt firefly luciferase reporter signal” value with DLD1 [3] came out at 1.18 ± 0.2; in the assay with SW480 [4] it was 1.05 ± 0.057.
Take `COc1cnc(NS(=O)(=O)c2ccc(N)cc2)nc1`: the figures for the cell viability in the assay with DLD1 [1], with HCT116 and with SW480 [2] were 0.973 ± 0.0057, 1.04 ± 0.035 and 1.03 ± 0.035, respectively. Further, the “TCF/Wnt firefly luciferase reporter signal” value in the assay with DLD1 [3] was found to be 1.04 ± 0.22; with SW480 [4], 0.892 ± 0.055.
The like results for `CCS(=O)(=O)CCn1c([N+](=O)[O-])cnc1C` were, in that order, 0.965 ± 0.019, 0.975 ± 0.014, 1.01 ± 0.032, 0.869 ± 0.0028 and 0.862 ± 0.059.
For the molecule `O=C(C=Cc1ccc(O)cc1)c1ccccc1O`, the cell viability with DLD1 [1] worked out at 0.926 ± 0.089; in the assay on HCT116 it was 0.881 ± 0.03; in the assay on SW480 [2] it was 1.02 ± 0.028. In addition, the “TCF/Wnt firefly luciferase reporter signal” value in the assay with DLD1 [3] was found to be 1.06 ± 0.035; in the assay with SW480 [4], 1.07 ± 0.092.
Consider `COc1ccc([C@@H]2CC(=O)c3c(O)cc(O)cc3O2)cc1O`, for which the cell viability was 1.01 ± 0.014 in the assay on DLD1 [1], 0.93 ± 0.052 in the assay on HCT116 and 0.9885 ± 0.0092 in the assay on SW480 [2]. For the same molecule, the results for the “TCF/Wnt firefly luciferase reporter signal” value in the assay with DLD1 [3] and in the assay on SW480 [4] were 1.02 ± 0.11 and 0.982 ± 0.04, respectively.
